Source: PubChem BioAssay (National Center for Advancing Translational Sciences (NCATS))
S2 tox = cell viability loss in ATXN counter-screen | Potency, µM (series often up to 56.7 µM), usual class: cytotoxic | S2 cells (HEK-293 line with an ATXN2-luciferase reporter) viability, CellTiter-Fluor protease fluorescence, 24 h | 400,000 compounds, 0.49% hits | AID 651635; note: potency is the fitted concentration of half-maximal effect; nearly all actives have a fitted effect of over 40% in size
IL1B secr inh = inflammasome signaling inhibition, IL-1 beta readout | 360,000 compounds, 4.7% hits | THP-1 LPS/ATP IL-1B secretion, AlphaLISA, 16 h; active compounds read low | activity change, % at 57.5 µM | AID 743279; in the data active = activity change below about -50%; inconclusive = mostly about -30% to -49%; note: % is set by controls: 0 for no effect and ±100 for the full control effect
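THP-1 cells pretreated 1 hr with compounds (up to 57.5 uM final), then stimulated with LPS (250 ng/mL final) plus ATP (1.25 mM final); secreted IL-1B measured by AlphaLISA after 16 hr, decreased signal indicating inhibition.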
USP1 inh = USP1/UAF1 (human) deubiquitinase inhibition; Potency, µM (doses to about 57.1 µM), for inactives: at the highest dose activity change, negative = inhibition, hits mostly inhibitors; recombinant USP1/UAF1, Ub-Rhodamine cleavage fluorescence; 390,000 compounds, 0.23% hits; O94782; note: potency is the fitted concentration of half-maximal effect; % is set by controls: 0 for no effect and ±100 for the full control effect; nearly all actives have a fitted effect of over 60% in size
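1 nM enzyme complex + cpd, 15 min RT; start with Ub-Rho 150nM final; kinetic fluorescence ex 480/em 540, 6 reads q60 s. Buffer 50mM HEPES pH 7.8, 0.5mM EDTA, 0.1 mg/ml BSA, 1mM TCEP, 0.01% Tween-20.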
ATXN2 expr inh = inhibitors of ATXN2 expression | Potency, µM (top dose mostly 57 µM), for inactives: at the highest dose activity change, negative = inhibition, usual class: inhibitors | 360,000 compounds, 0.72% hits | HEK-293 ATXN2-luciferase reporter, luminescence, 24 h | AID 1745845; note: potency is the fitted concentration of half-maximal effect; % is set by controls: 0 for no effect and ±100 for the full control effect; nearly all actives have a fitted effect of over 55% in size
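ATXN2-luciferase reporter cells (luciferase flanked by upstream and downstream ATXN2 gene portions) were treated 24 h at 37 °C with compounds at up to 57 uM. SteadyGlo luminescence gave expression; GF-AFC fluorescence gave viability.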
USP2a block = inhibitors of human ubiquitin-specific protease USP2a; USP2 core, Ub-CHOP2 coupled fluorogenic reporter, 485/531; O75604; 330,000 compounds, 0.01% hits; Potency, µM (series often up to 38.3 µM), inactives show at the top dose activity change, negative = inhibition, usual class: inhibitors;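 note: potency is the fitted concentration of half-maximal effect; plate controls were DMSO wells for no effect and full inhibition by NEM control for full effect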
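Cell-free coupled assay: 10nM USP2 core preincubated 30min RT with compound in Tris-HCl pH 8.0/CaCl2/CHAPS buffer, then 25nM Ub-CHOP2 and 25nM reporter substrate; fluorescence (Ex 485/Em 531) read after 60min RT, normalized to NEM inhibition, concentration-response curves fitted.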
The depositor's hits bear a star. This is a sample that favours compounds with a hit; in the whole collection about 4.8% have one here. Unless noted, calls come from the whole dose curve; as a rule, active = well fitted curve in the direction sought with a large enough effect; inconclusive = small, poorly fitted or top-dose-only effect, or another doubt; inactive = no such curve, though single readings can be large; an effect the other way counts as inactive or inconclusive.

For CCN1CCN(C(=O)c2cc(NC(=O)COC)cc3nc(-c4ccncc4)n(C)c23)CC1 the results were S2 tox inactive.
`Cc1ccc2sc(N(CCN(C)C)C(=O)c3ccc(S(=O)(=O)N4CC(C)OC(C)C4)cc3)nc2c1C` (stereo not drawn) gave S2 tox inactive, IL1B secr inh -65*, USP1 inh -18%, ATXN2 expr inh -16% and USP2a block -1%.
Screening Oc1ccc(CNc2ccc(C(F)(F)F)cc2Cl)c2cccnc12 returned USP2a block 0%.
For COCCNC(=O)C1(C)CCCN(C(=O)c2cc(F)cc(F)c2)C1 (stereo not drawn) the results were S2 tox inactive, IL1B secr inh 14 and ATXN2 expr inh 11%.
Screening CC(C)CCNC(=O)CN1C(=O)NC(c2ccccc2)(c2ccccc2)C1=O returned S2 tox inactive, IL1B secr inh -25, USP1 inh -3%, ATXN2 expr inh 1% and USP2a block 2%.
For CCOC(=O)Cc1csc(SCC(=O)N(CC(C)C)c2c(N)n(Cc3ccccc3)c(=O)[nH]c2=O)n1 the results were S2 tox inconclusive, IL1B secr inh 18, USP1 inh -16%, ATXN2 expr inh 4% and USP2a block -1%.
For O=S(=O)(/N=C(\c1ccc(F)cc1)N1CCOCC1)c1ccccc1 the results were S2 tox inactive, IL1B secr inh 25 and USP1 inh -4%.
CCOC(=O)c1c(NC(=O)CN2C(=O)NC3(CCCC3)C2=O)sc(C)c1CC was read as S2 tox inactive, IL1B secr inh -57*, USP1 inh -9%, ATXN2 expr inh -13% and USP2a block -1%.
For S=C(Nc1cccc2ccccc12)NC1CCCCC1 the results were S2 tox inactive, IL1B secr inh 2, USP1 inh -21%, ATXN2 expr inh -2% and USP2a block 0%.
`COc1cc(Nc2nc(-c3ccccc3)c3cc(C)ccc3n2)cc(OC)c1OC` gave S2 tox inactive, IL1B secr inh -65*, USP1 inh -26%, ATXN2 expr inh -11% and USP2a block 3%.
CCOC(=O)C1(Cc2cccc(OC)c2)CCN(C/C=C/c2ccccc2)CC1 was read as S2 tox inactive, IL1B secr inh -92*, USP1 inh -19%, ATXN2 expr inh -29% and USP2a block 1%.
O=P(O)(O)OC(CO)CO was read as S2 tox inactive.
For CC(=O)c1ccc(-c2cccc(-c3nc4ccccn4c3NC3CCCCC3)c2)cc1 the results were S2 tox 16µM*, IL1B secr inh -66*, USP1 inh -20%, ATXN2 expr inh inconclusive and USP2a block -1%.
For COc1cccc(NC(=O)CN(C)C(=O)c2cc(-c3cccc(Br)c3)nc3ccccc23)c1 the results were S2 tox inconclusive, IL1B secr inh -55*, USP1 inh -5%, ATXN2 expr inh inconclusive and USP2a block -12%.
Screening COC(=O)COc1cc(OCC(=O)OC)c2c(C)c(Cl)c(=O)oc2c1 returned S2 tox inactive, IL1B secr inh -83*, USP1 inh -13%, ATXN2 expr inh 3% and USP2a block 1%.
Screening C/C(=N/NC(=O)c1ccc(C)s1)c1cccc(NC(=O)COc2ccc(Cl)cc2Cl)c1 returned S2 tox inactive, IL1B secr inh 0, USP1 inh -19%, ATXN2 expr inh 0% and USP2a block 1%.
Cc1onc(-c2ccccc2Cl)c1C(=O)NCc1ccco1 was read as S2 tox inactive, IL1B secr inh -77*, USP1 inh -16%, ATXN2 expr inh -1% and USP2a block 3%.
For Cc1ccc(NC(=O)c2cccc(C(F)(F)F)c2)cc1NC(=O)c1[nH]cnc1C(N)=O the results were S2 tox inactive, IL1B secr inh 78, USP1 inh -29%, ATXN2 expr inh -11% and USP2a block 0%.
`COC(=O)/C=C/C(=O)N1CCN(c2ccccc2C)CC1` gave S2 tox inconclusive, IL1B secr inh -108*, USP1 inh -15%, ATXN2 expr inh 4% and USP2a block 0%.
